Compound activity from PubChem.
PLCb3 inh: PLC-beta3 (human) inhibition, primary screen; 370,000 compounds, 0.18% hits; inhibition, % at 12.2 µM; Purified PLC-beta3, fluorogenic substrate, fluorescence; AID 720704; in the data active = inhibition above about 11%;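 also: 0% = median of compound wells on plate and 100% = full blocker control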
ADAM10 inh: inhibitors of human ADAM10; O14672; recombinant ADAM10, EDANS/DABCYL FRET peptide cleavage, 3 h; inhibition, % at 7 µM; 370,000 compounds, 0.62% hits; AID 720582;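 active = inhibition above a per-campaign cutoff equal to the mean of compounds falling between control-based bounds plus 3 SD, cut at about 20% in these data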;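 also: 0% = DMSO wells while the 100% control is not disclosed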
PLC-gamma1 inh: PLC-gamma1 (human) inhibition, primary screen. purified PLC-gamma1, fluorogenic substrate, fluorescence. P19174. inhibition, % at 12.2 µM. 370,000 compounds, 0.84% hits; in the data active = inhibition above about 9.5%
ADAM17 inh: inhibits human ADAM17; 370,000 compounds, 0.83% hits; inhibition, % at 6.95 µM; P78536; recombinant ADAM17, EDANS/DABCYL FRET peptide cleavage;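 active = inhibition above the mean of compounds lying between control limits plus 3 SD, set per campaign, cut at about 8.5% in these data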;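 also: 0% = DMSO-only wells as the low control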
Target sequence (P78536 215-824 limits assumed): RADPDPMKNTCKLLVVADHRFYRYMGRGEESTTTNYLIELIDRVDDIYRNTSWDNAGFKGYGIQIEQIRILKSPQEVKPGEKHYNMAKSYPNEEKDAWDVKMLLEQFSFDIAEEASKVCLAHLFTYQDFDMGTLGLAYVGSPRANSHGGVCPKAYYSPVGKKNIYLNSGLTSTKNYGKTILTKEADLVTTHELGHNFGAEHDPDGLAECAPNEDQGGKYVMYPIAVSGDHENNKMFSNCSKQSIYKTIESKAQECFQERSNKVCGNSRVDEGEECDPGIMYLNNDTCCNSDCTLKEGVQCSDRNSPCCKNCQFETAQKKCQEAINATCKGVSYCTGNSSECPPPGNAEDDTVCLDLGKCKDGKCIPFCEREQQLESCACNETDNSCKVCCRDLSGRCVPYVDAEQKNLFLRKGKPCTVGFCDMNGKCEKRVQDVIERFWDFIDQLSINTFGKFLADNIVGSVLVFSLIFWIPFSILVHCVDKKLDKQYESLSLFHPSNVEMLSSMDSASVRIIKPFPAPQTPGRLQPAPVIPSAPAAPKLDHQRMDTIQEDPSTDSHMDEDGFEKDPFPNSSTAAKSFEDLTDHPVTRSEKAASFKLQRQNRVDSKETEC
KLK7 zymogen act: proKLK7 (human) activation, primary screen; purified proKLK7, EDANS-DABCYL substrate fluorescence; 100% is mature enzyme control, 0% vehicle; activation, % at 7 µM; 370,000 compounds, 0.9% hits; AID 652039;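 active = activation above the mean of all tested compounds plus 3 SD, computed per campaign excluding outliers beyond control limits, cut at about 13% in these data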
KLK7 act conf: proKLK7 activation, confirmation; purified proKLK7, EDANS-DABCYL substrate fluorescence; scaled: vehicle 0, mature enzyme 100; 3,200 compounds, 68% hits; AID 686949; shares compounds with KLK7 zymogen act; activation, % at 7 µM;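 active = activation, as change over the incubation, above the mean of all tested compounds plus 3 SD, cut at about 13% in these data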
EDANS-DABCYL int: fluorescence interference counter-screen for KLK7 activators. shares compounds with KLK7 zymogen act. EDANS-DABCYL substrate fluorescence interference, no enzyme, 4 h; solvent 0%, active enzyme control 100%. activation, % at 7 µM. 3,200 compounds, 80% hits. AID 686952;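 active = activation above the all-compound mean plus 3 SD, ignoring values outside control-based bounds, cut at about 4.8% in these data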;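 also: value is the 4 h activation minus the activation read at time zero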
K7 EDANS ctr: EDANS fluorescence interference in dose response, no enzyme. 250 compounds, 20% hits. EC50, µM. EDANS-DABCYL peptide fluorescence interference. AID 720493. shares compounds with KLK7 zymogen act;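 active = compounds that raise the fluorescence signal in this interference counterscreen, with EC50 at or below 10 µM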;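 also: intact quenched peptide substrate alone read at 355 nm excitation and 520 nm emission; signal is fluorescence gain from T0 to T4 after four hours at room temperature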
The depositor's hits bear a star; i = inactive; · = no result given. A selection: hits, their analogues and other compounds. The true share with any hit is near 2.9%.

SMILES | PLCb3 inh | ADAM10 inh | PLC-gamma1 inh | ADAM17 inh | KLK7 zymogen act | KLK7 act conf | EDANS-DABCYL int | others
O=C(O)c1ccccc1NS(=O)(=O)c1cccc(-n2sc3ccccc3c2=O)c1 | -21.2 | -0.5 | -5.9 | -0.3 | 0.7 | · | ·
C=CCOC(=O)C1=C(C)NC(SCC(=O)NC(=O)OCC)=C(C#N)C1c1cccnc1 (stereo not drawn) | -64.6 | -80.7 | -55.8 | -19.1 | 20.1* | 26.5* | 16.7* | K7 EDANS ctr=4.44*
C#CCNCCS(=O)(=O)N(Cc1ccc(Br)cc1)[C@@H](C)C(=O)O | 1.6 | -5.9 | 0.8 | -0.6 | -0.2 | · | ·
O=C(NCCCN1CCCC1)c1ccc2c(c1)N(Cc1ccccc1)CCS2 | i | i | i | -450.2 | 51.0* | -15.7 | -13.4
CN(C(=O)C1CCOC1)c1nnc(-c2ccccn2)s1 (stereo not drawn) | -6.0 | -89.3 | -4.9 | -30.8 | 40.5* | 49.8* | 47.6*
O=c1[nH]c(=O)c2nc(-c3ccc(Cl)cc3)cnc2[nH]1 | i | i | i | -365.8 | 56.8* | 69.8* | 69.4*
CCCCN(C(=O)c1c(C)noc1C)c1c(N)n(CCC)c(=O)[nH]c1=O | -9.1 | -5.0 | -0.3 | -4.6 | 0.1 | · | ·
O=[N+]([O-])c1ccc(CSc2ccc(S(=O)(=O)N3CCCCC3)cn2)cc1 | 0.5 | 9.1 | -0.6 | -1.5 | -1.2 | · | ·
COCCn1c(=O)[nH]c(=O)c2c(C(F)(F)F)cc(-c3cccs3)nc21 | -287.0 | i | -288.6 | i | 30.6* | -12.6 | -34.5
Cc1cc(C(=O)COC(=O)c2nn(C)c(=O)c3ccccc23)c(C)n1C | -1.4 | -7.9 | -0.4 | -2.2 | -0.4 | · | ·
Cc1ccc(-n2c(SCC(=O)c3ccc(Br)cc3)nnc2-c2ccncc2)cc1 | 2.0 | 0.5 | 2.1 | -0.3 | 0.8 | · | ·
COC(=O)C1=C(C(=O)OC)[C@@H]2N(C)c3ccc(OC)cc3[C@@]23C[C@@H](C(=O)OC)N(C(=O)NCCBr)C3=N1 | 2.2 | -1.6 | 2.7 | 0.7 | 0.1 | · | ·
CC1(C)CC(=O)C2=C(C1)N(CCN1CCOCC1)C1=C(C(=O)CC(C)(C)C1)C2c1cccc(F)c1 | i | i | -487.3 | -304.1 | 33.9* | 23.2* | 20.1*
CCOc1cc(C(=O)Nc2ccc(S(=O)(=O)N3CCCCC3)cc2)ccc1OCC(=O)N1CCOCC1 | -3.5 | 0.9 | -3.5 | -0.7 | 20.5* | 13.9* | 14.7*
O=C(Nc1ccc(F)cc1)Nc1sccc1-c1nc2ccccc2s1 | -486.6 | -63.3 | -482.1 | -25.3 | 31.9* | -184.1 | -286.9
CC1(C)CC(=O)C=C(CN2C(=O)c3ccccc3C2=O)C1=O | -4.3 | 5.3 | -0.8 | -0.2 | 0.1 | · | ·
CC(=O)Nc1ccc2c3c(cccc13)C(=O)N(c1ccccc1)C2=O | i | i | i | i | 58.7* | 65.5* | 70.6*
COC(=O)C1CN(Cc2cn(Cc3ccccc3)nn2)CCS(=O)(=O)N1Cc1ccc(C)cc1 (stereo not drawn) | 0.3 | 0.4 | 1.3 | -0.2 | 0.0 | · | ·
O=C1N(c2ccccc2)CC2CC(c3ccccc3)N3CCCC123 (stereo not drawn) | -4.7 | -15.7 | -1.6 | -8.2 | -0.1 | · | ·
COc1ccc(-c2ccnc3cc(C(=O)O)nn23)cc1 | i | -413.7 | i | -142.4 | 12.6* | 34.3* | 31.7*
COc1cc(C(C)=O)ccc1OCC(O)CN(CCO)Cc1ccccc1 (stereo not drawn) | -6.0 | -4.3 | -0.5 | -7.3 | -0.1 | · | ·
O=C(CSCc1c(Cl)cccc1Cl)NN=C1CCCC1 | -4.6 | 9.7 | 3.9 | 3.0 | -0.3 | · | ·
CC(C)C(=O)Oc1ccc(CO)cc1[C@H](CCN(C(C)C)C(C)C)c1ccccc1 | 2.9 | -3.5 | 3.1 | 1.1 | 0.4 | · | ·
CCCCNC(=O)c1cc2c(=O)n3cccc(C)c3nc2n(Cc2ccncc2)c1=N | -473.3 | i | -364.8 | i | 44.5* | 0.0 | -1.7
CCCC(=O)Nc1c(-c2ccc(OC)cc2)c(=O)c2ccccc2n1C | -251.6 | -332.1 | -192.6 | -107.3 | 17.1* | 19.8* | 16.6* | K7 EDANS ctr=i
SMILES | PLCb3 inh | ADAM10 inh | PLC-gamma1 inh | ADAM17 inh | KLK7 zymogen act | KLK7 act conf | EDANS-DABCYL int | others
Cc1coc2c1c(C)cc1oc(=O)c(CC(=O)N[C@H](C(=O)O)C(C)C)c(C)c12 | i | i | i | -263.9 | 22.6* | 29.1* | 37.2*
COC(=O)[C@]12C[C@H](CC(=O)NCc3ccc(C)o3)C(=O)N(Cc3cccc4ccccc34)C1=C[C@H](C1CCCC1)O[C@@H]2C | -0.1 | 19.1 | 1.3 | 5.5 | 0.2 | · | ·
CCN(CC)Cc1c(O)c(Cl)cc2c3c(c(=O)oc12)CCCC3 | i | i | i | i | 49.4* | 66.5* | 74.6*
COc1ccc(-c2nnc(SCC(=O)Nc3cccc4ccccc34)n2Cc2ccco2)cc1 | 0.2 | 3.3 | 2.8 | 2.2 | -1.4 | · | ·
COc1ccc(OC)c(C2NC(=O)NC(C)=C2C(=O)OC2CCCCC2)c1 (stereo not drawn) | -17.6 | -5.8 | -5.8 | -3.3 | 18.6* | -2.4 | 0.7
CC1CCCCC1NC(=O)CN1C(=O)c2cccc(N)c2C1=O (stereo not drawn) | i | -343.7 | i | -138.6 | 34.2* | 78.0* | 70.0*
C[C@H]1COc2c(N3CCN(C)CC3)c(F)cc3c(=O)c(C(=O)O)cn1c23 | i | i | i | -458.3 | 171.7* | 54.9* | 56.2*
COCCN(CCOC)Cc1c(O)ccc2c1O/C(=C\c1ccco1)C2=O | -495.5 | -35.1 | -330.0 | -22.1 | 18.7* | 23.0* | 26.7*
OC1CNc2c(ccc3ccccc23)C1 (stereo not drawn) | i | i | i | -403.7 | 14.3* | 1.3 | -6.4
C[C@H](O)C(=O)C1=Nc2c(nc(N)[nH]c2=O)NC1 | -311.9 | i | -256.1 | -259.9 | 16.4* | 28.1* | 33.4*
CCCCNC(=O)C[C@@H]1C(=O)N2CCCC3=C2[C@@]1(C(=O)OCC)CCC3 | 1.7 | -1.3 | -1.0 | -4.4 | 0.7 | · | ·
COC(=O)c1cc(=O)c2c(ccc3oc(=O)ccc32)[nH]1 | -247.6 | i | -192.8 | -129.1 | 171.6* | 220.0* | 220.1*
CCN(C(=O)CN1CCN(c2nc(-c3ccccc3)cs2)CC1)c1ccccc1C | -0.2 | 16.0 | 2.9 | 7.2 | 0.9 | · | ·
Cc1ccc(C)n1-c1nccc(-c2ccco2)n1 | i | i | i | i | 81.2* | 112.6* | 126.9*
O=C(NCCCO)c1cc2c(cn1)[nH]c1ccccc12 | -68.5 | -151.7 | -50.9 | -70.3 | 14.4* | 5.4 | 7.6*
O=S(=O)(Nc1ccc(C(O)(C(F)(F)F)C(F)(F)F)cc1)c1cccs1 | 2.0 | 8.9 | -0.8 | 1.5 | · | · | ·
COC(=O)[C@]12C[C@H](CC(=O)NCc3ccc(OC)c(OC)c3)C(=O)N(CCC3=CCCCC3)C1=C[C@H](COCc1ccccc1)O[C@@H]2C | 0.5 | 12.7 | -1.3 | 2.4 | -0.3 | · | ·
O=c1c2cc(N3CCOCC3)ccc2[nH]c(=S)n1CCCN1CCCCCC1 | i | -139.3 | i | -43.1 | 103.7* | 44.0* | 40.8*
